# Data published in PubChem BioAssay (NCATS).
# Inconclusive results are not listed. Values without a mark were called inactive. Calls of active or inactive are those of the source. Unless noted, the call rests on the fitted dose curve.
# Biological target: Cytochrome P450 1A2 (Homo sapiens) (UniProt P05177)
# Test: p450-cyp1a2 (AID 410); further: potency means the concentration at half of the fitted maximal effect;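 on activity change, negative = inhibition: -100% = full effect of reference inhibitor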
# Conditions: recombinant CYP1A2, luciferin-ME demethylation, luminescence; series mostly up to 57 µM
# Outline: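 20nM CYP1A2 with 100uM Luciferin-ME (at Km) in 100mM KPO4; compound preincubated 10 min, NADPH regeneration added, 60 min at room temperature. Luciferin quantified by luminescence after detection reagent; normalized to 57 uM furafylline.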
# Chain of Cytochrome P450 1A2 (Homo sapiens) (P05177 whole entry, looked up): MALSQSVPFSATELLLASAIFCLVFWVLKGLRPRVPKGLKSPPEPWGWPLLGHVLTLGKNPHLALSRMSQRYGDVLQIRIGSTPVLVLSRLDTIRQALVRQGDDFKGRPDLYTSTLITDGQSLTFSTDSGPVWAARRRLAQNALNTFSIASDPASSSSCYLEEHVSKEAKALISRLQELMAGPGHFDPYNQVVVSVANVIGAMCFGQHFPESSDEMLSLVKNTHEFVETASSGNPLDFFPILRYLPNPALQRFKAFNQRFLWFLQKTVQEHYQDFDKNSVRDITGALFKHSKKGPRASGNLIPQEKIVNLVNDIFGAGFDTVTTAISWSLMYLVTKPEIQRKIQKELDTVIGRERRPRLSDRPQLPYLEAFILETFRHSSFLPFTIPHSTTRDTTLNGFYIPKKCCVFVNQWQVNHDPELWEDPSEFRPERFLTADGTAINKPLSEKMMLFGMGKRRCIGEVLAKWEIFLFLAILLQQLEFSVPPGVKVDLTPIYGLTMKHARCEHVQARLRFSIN
row,Compound,Potency
1,Cc1noc(C)c1-c1nc(N2CCOCC2)c2ccccc2n1,0.316 µM (active)
2,Cc1noc(C)c1C(=O)N1CCC2(CCCN(C(=O)Nc3ccccc3)C2)CC1,12.6 µM (active)
3,CNc1nc(-c2ccccc2C(F)(F)F)nc2ccccc12,0.251 µM (active)
4,COc1ccc(Oc2ncc3nc(-c4ccc(F)cc4)c(=O)n(C)c3n2)cc1,2 µM (active)
5,O=C(c1ccncc1)N1CCC2(CCN(Cc3ccccc3)CC2)CC1,inactive
6,Cc1cnc(CNc2ncnc3ccc(-c4ccccc4CN(C)C)cc23)cn1,inactive
7,Cn1cccc1C(=O)N1CCC2(CCCN(Cc3ccncc3)C2)CC1,15.8 µM (active)
8,CC(=O)N1CCC[C@@]2(CCN(Cc3nccs3)C2)C1,inactive
9,CS(=O)(=O)Nc1cccc(-c2nc(NCCN3CCOCC3)c3ccccc3n2)c1,25.1 µM (active)
10,CNc1ncnc2ccc(-c3cccc(NS(C)(=O)=O)c3)cc12,0.316 µM (active)
11,N#Cc1cccc(NC(=O)N2CC[C@@]3(CCCN(C(=O)c4ccco4)C3)C2)c1,inactive
12,CC(=O)NCCNc1nc(-c2ccc(N(C)C)cc2)nc2ccccc12,3.16 µM (active)
13,FC(F)(F)c1ccccc1-c1nccc(NCc2ccccc2)n1,12.6 µM (active)
14,O=C(c1csnn1)N1CCC2(CCN(Cc3ccccc3)CC2)CC1,inactive
15,CN(C)c1ccc(-c2nc(N(C)C)c3ccccc3n2)cc1,0.251 µM (active)
16,CC(=O)NCCNc1ncncc1-c1ccccc1C(F)(F)F,inactive
17,O=C(Nc1cccc(F)c1)N1CC2(CCN(C(=O)c3cnccn3)CC2)C1,inactive
18,O=C(c1ccncc1)N1CCC2(CCN(Cc3nccs3)CC2)CC1,inactive
19,Cc1cnc(CNc2cc(-c3ccoc3)ncn2)cn1,25.1 µM (active)
20,COCCNc1nc(-c2ccccc2C)nc2ccccc12,1.26 µM (active)
21,O=C(c1ccco1)N1CCC[C@@]2(CCN(C(c3ccccc3)c3ccccc3)C2)C1,25.1 µM (active)
22,COc1ccc(C(=O)N2CCC[C@@]3(CCN(C(=O)NC(C)C)C3)C2)cc1,12.6 µM (active)
23,O=C(c1cc(C(F)(F)F)cc(C(F)(F)F)c1)N1CCC2(CC1)CN(c1ccncc1)C2,inactive
24,Cc1cccc(CNc2ncnc3ccc(-c4c(C)noc4C)cc23)c1,5.01 µM (active)
25,COc1ccc(NC(=O)N2CC3(CCN(C(=O)c4csnn4)CC3)C2)cc1,inactive
26,COc1ccc2[nH]cc(CCNc3ccnc(-c4cccc(NS(C)(=O)=O)c4)n3)c2c1,1.58 µM (active)
27,COc1ccc(CNc2cc(-c3ccccc3CN(C)C)ncn2)c(OC)c1,15.8 µM (active)

# Tested on: not listed separately
# Test: NFAT Signaling Pathway (AID 444; active means well fitted curve in either direction with a large enough effect, not every such curve was filed as active;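 further: carbachol stimulus at about its EC50 of 1 µM final; on the % scale 0 is the no-effect control and ±100 the full control effect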)
# Conditions: Jurkat NFAT-bla M1, carbachol, beta-lactamase ratio, 5 h; at 7.69 µM (top of the series) unless noted
# Outline: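 Jurkat cells carrying an NFAT-driven β-lactamase reporter and co-transfected muscarinic M1 receptor were treated with compound plus carbachol (1 uM final, an EC50 level) for 5 h at 37 °C. CCF4 loading followed for 1 h at RT; 460/530 nm ratio gave %activity.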
row,Compound,"activity change, negative = inhibition"
1,Cc1noc(C)c1-c1nc(N2CCOCC2)c2ccccc2n1,16.1%
2,Cc1noc(C)c1C(=O)N1CCC2(CCCN(C(=O)Nc3ccccc3)C2)CC1,0.607%
3,CNc1nc(-c2ccccc2C(F)(F)F)nc2ccccc12,5.59%
4,COc1ccc(Oc2ncc3nc(-c4ccc(F)cc4)c(=O)n(C)c3n2)cc1,-22.3%
5,O=C(Nc1cccc(F)c1)N1CC2(CCN(C(=O)c3cccc(F)c3)CC2)C1,22.7%
6,Cc1cnc(CNc2ncnc3ccc(-c4ccccc4CN(C)C)cc23)cn1,-29.4%
7,CC(=O)N1CCC[C@@]2(CCN(C(=O)Nc3cccc(C#N)c3)C2)C1,23.9%
8,CC(=O)N1CCC[C@@]2(CCN(Cc3nccs3)C2)C1,8.54%
9,Cc1nc2cnc(N3CCNCC3)nc2n(CCC#N)c1=O,-8.3%
10,N#Cc1cccc(NC(=O)N2CC[C@@]3(CCCN(C(=O)c4ccco4)C3)C2)c1,3.83%
11,CC(=O)NCCNc1nc(-c2ccc(N(C)C)cc2)nc2ccccc12,-28.2%
12,Cn1cc(C(F)(F)F)nc1-c1ccc(OC[C@@H](O)CNCCOc2ccc(O)c(C(N)=O)c2)cc1,-4.88% [at 38 µM]
13,CN(C)c1ccc(-c2nc(N(C)C)c3ccccc3n2)cc1,-21.8%
14,O=C(c1ccco1)N1CCC[C@@]2(CCN(c3ccccn3)C2)C1,-3.78%
15,O=C(Nc1cccc(F)c1)N1CC2(CCN(C(=O)c3cnccn3)CC2)C1,20.8%
16,Cc1cnc(CNc2cc(-c3ccoc3)ncn2)cn1,1.34%
17,COCCNc1nc(-c2ccccc2C)nc2ccccc12,-2.48%
18,COc1ccc(C(=O)N2CCC[C@@]3(CCN(C(=O)NC(C)C)C3)C2)cc1,8.55%
19,COc1ccc(NC(=O)N2CC3(CCN(C(=O)c4csnn4)CC3)C2)cc1,16.7%
20,O=C(c1ccncc1)N1CCC[C@@]2(CCN(Cc3ccncc3)C2)C1,3.82%
21,O=C(c1ccncc1)N1CCC2(CC1)CCN(c1ccc(-c3ccccc3)cc1)CC2,14.4%
22,COc1ccc(CNc2nc(-c3ccoc3)nc3ccccc23)c(OC)c1,-8.73%
